Screens from PubChem.
Hits are enriched below; roughly 10% of the tested compounds scored in any of these assays.
PLK1 PBD inh: qHTS for Inhibitors of PLK1-PDB (polo-like kinase 1 - polo-box domain): Primary Screen | AID 720504, 2013 | Potency, µM, for the others: max response, negative = inhibition, hits mostly inhibitors | Plk1 PBD binding of FITC phosphopeptide, fluorescence polarization | 360,000 tested, 2.8% active | Serine/threonine-protein kinase PLK1 (Homo sapiens), P53350; note: potency is the fitted concentration of half-maximal effect; series mostly up to about 57 µM; nearly all actives have a fitted effect of over 65% in size
Target sequence (P53350 whole entry, looked up, the tested form may be a part): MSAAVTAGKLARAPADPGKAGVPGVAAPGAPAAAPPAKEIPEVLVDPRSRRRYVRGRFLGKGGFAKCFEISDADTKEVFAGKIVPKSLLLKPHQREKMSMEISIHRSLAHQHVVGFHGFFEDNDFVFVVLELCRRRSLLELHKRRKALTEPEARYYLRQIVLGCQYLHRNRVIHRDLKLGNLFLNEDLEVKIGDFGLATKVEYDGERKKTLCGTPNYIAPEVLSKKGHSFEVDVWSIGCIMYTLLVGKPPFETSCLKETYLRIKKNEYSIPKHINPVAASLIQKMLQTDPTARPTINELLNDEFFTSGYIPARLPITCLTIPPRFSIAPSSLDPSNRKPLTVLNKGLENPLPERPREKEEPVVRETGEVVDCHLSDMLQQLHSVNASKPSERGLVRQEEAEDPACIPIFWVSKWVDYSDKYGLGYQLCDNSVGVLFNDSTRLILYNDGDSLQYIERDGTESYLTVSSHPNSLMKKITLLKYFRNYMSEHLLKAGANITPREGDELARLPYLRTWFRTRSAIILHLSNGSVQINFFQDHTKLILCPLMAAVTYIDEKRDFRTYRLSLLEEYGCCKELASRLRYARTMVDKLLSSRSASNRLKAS
Sfp PPTase inh: qHTS Assay for Inhibitors of Bacillus subtilis Sfp phosphopantetheinyl transferase (PPTase); 4'-phosphopantetheinyl transferase ffp (Bacillus subtilis), Q9F4F7; Biochemical Sfp PPTase activity, qHTS; Potency, µM, for inactives: largest response in the series, negative = inhibition, usual class: inhibitors; 310,000 tested, 3.5% active; AID 1490, 2009;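 note: the enzyme is Sfp with the accession as filed and its product quenches rhodamine fluorescence; potency is the fitted concentration of half-maximal effect; 0% = enzyme reaction without inhibitor and -100% = no enzyme wells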
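Fluorescence-quenching assay: 15 nM Sfp-PPTase preincubated 15 min at room temperature with compound, then 5 uM rhodamine-CoA and 12.5 uM BHQ-2-labelled YbbR peptide added. Fluorescence (ex 525/em 598 nm) read at start and after 30 min; difference gives rate.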
CCT modulator: High-Throughput Screening for Modulators of Cytosolic Chaperonin Activity; purified chaperonin ATPase assay, HTRF ADP detection, 30 min; activity change, % (test concentration not listed), hits read low; 360,000 tested, 0.3% active; AID 651819, 2012; in the data active = activity change below about -30%
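We incubate TRiC, 40 or 20 nM final, with library compounds at 76 uM and 10 uM ATP for 30 min at 37 °C. ADP formed is detected with Transcreener HTRF reagents after 30 min at room temperature.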
MmCpn inh: Inhibitors of TCP-1 ring complex (TRiC) of Methanococcus maripaludis (MmCpn): qHTS; Potency, µM (series often up to 76.9 µM), inactives show top-dose activity, negative = inhibition, usual class: inhibitors; Chaperonin Mm-Cpn (Methanococcus maripaludis); purified Mm-Cpn ATPase, ADP Transcreener TR-FRET; 330,000 tested, 0.031% active; note: potency is the fitted concentration of half-maximal effect; nearly all actives have a fitted effect of over 80% in size
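25 nM Mm-CPN + cpd, 10 min 37°C; + 10 uM ATP, 30 min 37°C; buffer 30 mM Tris pH 7.4, 100 mM KCl, 5 mM MgCl2, 1 mM DTT; Transcreener ADP HTRF detection 30 min RT.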
G9a block: qHTS Assay for Inhibitors of Histone Lysine Methyltransferase G9a | Potency, µM (titrated, usually from 102 µM), for inactives: at the top dose activity, negative = inhibition, hits mostly inhibitors | 350,000 tested, 8.8% active | G9a H3K9 monomethylation, AlphaScreen, 2 h | Histone-lysine N-methyltransferase EHMT2 (Homo sapiens), Q96KQ7 | AID 504332, 2011; note: potency is the fitted concentration of half-maximal effect; nearly all actives have a fitted effect of over 75% in size
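G9a (20 nM) preincubated 15 min RT with compounds, then 500 nM biotinylated H3K9 peptide and 20 uM SAM added; 2 h RT reaction. Monomethyl-H3K9 product detected by AlphaScreen with anti-H3K9me1 antibody, streptavidin donor and anti-rabbit IgG acceptor beads.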
VDR inhibitor: Inhibitors of the vitamin D receptor (VDR): qHTS | Vitamin D3 receptor (Homo sapiens), P11473 | 400,000 tested, 0.93% active | Potency, µM, for the others: max response, negative = inhibition, most hits filed as inhibitors | VDR-SRC2-3 peptide fluorescence polarization, 2 h; note: potency is the fitted concentration of half-maximal effect
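Reagent solutions, kept cold and dark, are dispensed first; compounds are then pinned in at 23 nl, plates briefly spun, and incubated 2 h at ambient temperature. Inhibition of VDR–SRC2-3 peptide binding is read by fluorescence polarization.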
Starred values were filed as active, the others as inactive; ? = inconclusive; . = no result shown; ! = not confirmed by another sample; [ ] = dose if it differs, or a comment. Unless noted, calls come from the whole dose curve; as a rule, active = well fitted curve in the direction sought with a large enough effect; inconclusive = small, poorly fitted or top-dose-only effect, or another doubt; inactive = no such curve, though single readings can be large; an effect the other way counts as inactive or inconclusive. Unless noted, % is set by controls: 0 for no effect and ±100 for the full control effect.

SMILES	PLK1 PBD inh	Sfp PPTase inh	CCT modulator	MmCpn inh	G9a block	VDR inhibitor
Cc1ccc(C)c(N2CCN(C(=O)c3cc(S(=O)(=O)N4CCCC4)c[nH]3)CC2)c1	.	.	.	.	-9.4%[59 µM]	9.7%
CCCCN(CC)C(=O)C1CCCN(c2ncnc3c2nc2n3CCCCC2)C1 (configuration not stated)	.	.	.	.	4.7%[59 µM]	7.3%
Cc1ccc(-c2noc(C3CCCN(C(=O)c4ccc(Cl)cc4)C3)n2)o1 (configuration not stated)	-3.2%	9.9%	-2.1	-21.5%	?	8.6%
O=C(/C=C/c1ccccc1)N(Cc1cccc(Cl)c1)C1CCS(=O)(=O)C1 (configuration not stated)	-7.4%	-15.8%	0.7	0.7%	.	9.5%
CSc1cccc(NC(=O)CN2CCN(Cc3ccccc3C)S2(=O)=O)c1	.	.	.	.	4.8%[59 µM]	0.2%
COc1cccc(/C=C/C(=O)c2ccc(NS(=O)(=O)c3ccc(C)cc3)cc2)c1	-9.9%	4.1%	-1.9	-18.9%	2.51µM*	?
Cc1nc(N)nc(N/N=C/c2c(F)cccc2Cl)n1	1.7%	-5.6%	3.2	0.2%	11.2%	-1.3%
COc1ccccc1CNC(=O)c1cccn1-c1nnc(N2CCCCC2)s1	.	.	.	.	-26.2%[59 µM]	19.7%
C/C(=C\c1ccccc1)CN1CCN(C)CC1	-9.4%	-22.9%	-1.3	-1.8%	12.6µM*	-12.4%
Cc1cc(SCC(=O)c2cccc([N+](=O)[O-])c2)nc(=O)[nH]1	21.2µM*	44.7µM*	0.1	-5.3%	28.2µM*	?
CCOC(=O)c1[nH]c(C)c(CCC(=O)Nc2ccc(N(CC)CC)cc2C)c1C	.	.	.	.	14.1µM*	3.0%
O=C1CCC(C(=O)OCC(=O)c2ccccc2)N1 (configuration not stated)	26.7µM*	10.1%	-2.4	-8.2%	-5.1%	?
CN(CC(=O)Nc1ccc(Cl)c(C(F)(F)F)c1)C(=O)c1ccccc1SCC(=O)N1CCCC1	-0.4%	.	-1.3	.	.	6.2%
ONCc1ccccc1	.	12.6µM*	.	.	.	-2.3%
CN(C)S(=O)(=O)c1ccc(C(=O)NCC2CC2(Cl)Cl)cc1 (configuration not stated)	23.8µM*	-0.6%	1.9	-1.3%	1.5%[59 µM]	?
Cn1c(SCC(=O)NNC(=O)Cc2ccccc2)nnc1-c1ccc(Cl)cc1	-12.9%	19.9%	-0.3	0.6%	-0.9%[59 µM]	-10.0%
CCCN1CCN(CC2=C(C(=O)OCC)C(c3cccc(OC)c3OC)NC(=O)N2)CC1 (configuration not stated)	.	.	.	.	3.3%[59 µM]	-6.7%
Cc1ccc(C(=O)/C=C/c2ccc(-c3ccccc3[N+](=O)[O-])o2)cc1	-13.6%	-13.7%	-0.5	-0.2%	25.1µM*	-4.9%
O=C(O)c1ccc2c(c1Nc1ccccc1)C(=O)c1ccccc1C2=O	-8.5%	-22.3%	-0.4	-4.2%	39.8µM*	-7.3%
CCc1c(C)sc(NC(=O)CN2CCN(C(=O)c3ccco3)CC2)c1C(=O)OC	-10.2%	-10.3%	0.2	-7.4%	79.4µM*	5.4%
COC(=O)c1ccc(NC(=O)c2c(Br)cnn2C)cc1	23.8µM*	35.5µM*	0.9	0.2%	7.94µM*	?
O=C(CCC1N=C2c3ccccc3N=C(SCc3ccc(Cl)cc3)N2C1=O)N1CCN(c2ccccc2)CC1 (configuration not stated)	.	.	.	.	6.4%[59 µM]	-7.5%
CCOc1ccccc1Nc1sc(C(=O)c2ccc(Cl)cc2)c(N)c1C#N	.	.	.	.	1.5%[59 µM]	9.7%
CCOC(=O)C(=NC1CCS(=O)(=O)C1)NNc1ccc(Br)cc1 (configuration not stated)	6.4%	-24.6%	0.2	-0.1%	10µM*	-3.5%
Cc1ccc2c(nc3s/c(=C\c4ccc(-c5ccccc5C(=O)O)o4)c(=O)n32)c1C	-20.3%	-10.4%	-2.0	-2.3%	17.8µM*	-13.5%
SMILES	PLK1 PBD inh	Sfp PPTase inh	CCT modulator	MmCpn inh	G9a block	VDR inhibitor
CCN(CC)CCSc1nnc2c3cc(F)ccc3n(CC)c2n1	.	.	.	.	-33.9%[59 µM]	14.3%
Cc1ccc(-c2nc(CNC(=O)Nc3ccccc3)c(C)o2)cc1	.	.	.	.	10.4%[59 µM]	-2.7%
C=CCc1cccc2cc(C(=O)Nc3ccc(F)cc3)c(=O)oc12	-12.0%	10.9%	1.2	1.8%	1.9%[59 µM]	-4.8%
COc1ccccc1OCC(=O)N1CCN(C(=O)COc2ccccc2OC)CC1	-16.8%	-14.6%	2.4	-0.4%	39.8µM*	5.8%
COc1ccc(CNc2nc(SCc3ccc(Cl)cc3)nc3ccccc23)cc1	.	.	.	.	-5.1%[59 µM]	11.2%
CC(C)=CCC1C(=O)N(c2ccccc2)N(c2ccccc2)C1=O	.	-6.9%	.	.	?	25.1µM*
N#CCCN(C(=O)COC(=O)c1ccc2c(=O)n3c(nc2c1)CCC3)c1ccccc1	?	-40.0%	1.3	-16.5%	30.5%	?
Cc1ccc(-n2nc(C(=O)NC(C)C)c(=O)n(C)c2=O)cc1	.	.	.	.	-5.0%[59 µM]	19.3%
O=C(O)CSC1=NC(=Nc2cccc(Cl)c2)C2(CCCCC2)N1c1ccccc1	-6.7%	-6.2%	-0.4	2.2%	3.55µM*	-10.0%
Cc1oc(C(=O)O)cc1COc1cccc2cccnc12	-8.9%	-7.0%	-3.7	-0.6%	79.4µM*	-3.2%
O=C(CSc1nc(-c2ccccc2)ns1)N1CCOCC1	21.2µM*	39.8µM*	1.6	-1.2%	8.91µM*	-24.7%
Cc1ccc(NC(=O)c2sc3nc(-c4ccc(F)cc4)cn3c2C)c(C)c1	.	.	.	.	5.0%[59 µM]	-2.7%
CC(C)(C)c1cc(CCC(=O)NCc2ccccn2)cc(C(C)(C)C)c1O	-0.9%	7.3%	1.7	-2.3%	-2.1%	15.1%
COc1ccc2cc(C(=O)N(C)CC(=O)Nc3ccccc3Br)ccc2c1	-5.9%	.	0.2	-25.9%	8.91µM*	-4.2%
Cc1cccc(/N=C/c2c(O)cc(C)oc2=O)n1	-5.2%	-13.6%	-4.2	-2.1%	12.6µM*	11.2%
c1cncc(CNc2ncncc2-c2ccc3c(c2)OCO3)c1	.	-20.4%	.	.	.	0.8%
O=c1c2cc(N3CCOCC3)ccc2[nH]c(=S)n1Cc1ccco1	?	7.94µM*	-3.7	-4.2%	7.08µM*	79.4µM*
CCN(CC)CCNC(=O)C(=O)NCC(c1cccnc1)N1CCN(c2ccc(F)cc2)CC1 (configuration not stated)	.	.	.	.	-31.1%[59 µM]	14.8%
CC(C)c1ccc(N(CC(=O)N2CCN(Cc3ccccc3)CC2)S(C)(=O)=O)cc1	-11.5%	7.9%	-94.7*	-1.6%	14.4%[59 µM]	0.5%
